# Records with an inconclusive call do not appear. The source made the active and inactive calls. How the source made its calls: active means hit-call score of the fitted dose curve at least 0.9, where 1 is the maximum; inconclusive means response in the unintended direction; inactive means score below 0.9.
# Assay: ATG_M_32_TRANS: Attagene TRANS-FACTORIAL HepG2 Assay for M32 Transcription Factor (Internal Marker) (AID 2282984)
# Settings: HepG2 Attagene TRANS M32 internal marker reporter
# Description: ATG_TRANS is a cell-based, multiplexed-readout assay that uses HepG2, a human liver cell line, with measurements taken at 24 hours after chemical dosing in a 24-well plate.ATG_M_32_TRANS is one of 30 assay component(s) measured or calculated from the ATG_TRANS assay. It is designed to make measurements of mRNA induction, a form of inducible reporter, as detected with fluorescence intensity signals by Reverse transcription polymerase chain reaction (RT-PCR) and Capillary electrophoresis technology.Data from the assay component ATG_M_32_TRANS was analyzed into 1 assay endpoint. This assay endpoint, ATG_M_32_TRANS, was analyzed in the positive analysis fitting direction relative to DMSO as the negative control and baseline of activity. Using a type of inducible reporter, measures of mRNA for gain-of-signal activity can be used to understand the background control at the transcription factor-level as they relate to the gene . Furthermore, this assay endpoint can be referred to as a secondary readout, because this assay has produced multiple assay endpoints where this one serves a background control function. To generalize the intended target to other relatable targets, this assay endpoint is annotated to the background measurement intended target family, where the subfamily is internal marker.
# Human liver HepG2 cells are transiently transfected with multiple reporter transcription units (MRTUs) in 6-well plates using FuGene 6 reagent (Roche; 3 ml FuGene/1 mg DNA). The MRTU constructs are regulated by a cis-regulating element (promoter). […] A major difference between the CIS and TRANS system is that in CIS activities of endogenous TFs are measured, whereas the TRANS assay evaluates changes in activities of exogenous, chimeric NR-Gal4 proteins. […] At the end of 24 hour incubation, total RNA was isolated using TriZol reagent (Invitrogen). The isolated RNA is then reverse-transcribed using oligo(dT) primer and Mo-MLV reverse transcriptase (Invitrogen) with DNAse I (Ambion) treatment for 30 min. The one-tenth of the produced cDNA was amplified by PCR using Taq DNA polymerase (Invitrogen) and two reporter sequence-specific primers. The PCR products were fluorescently labeled by primer extension with 6-arboxyfluorescein (6-FAM) 5'-labeled reporter sequence-specific primer (2 min at 95 C, 20 s at 68 C and 10 min at 72 C) and these products were digested with 5U of HpaI (New England Biolabs) for 2h at 37 C. The fragments were purified using Qiaquick PCR columns (Qiagen), analyzed on an ABI 3130xL genetic analyzer (Applied Biosystems) with peak positions identified by using a set of X-rhodamine (ROX)-labeled MapMarker1000 molecular weight standards (BioVentures). The raw capillary electrophoresis data was processed using Attagraph software (Attagene).
row,SMILES,outcome
1,O=C(Nc1ccc2[nH]ccc2c1)c1cc2cc(F)ccc2n1Cc1cccc(F)c1,inactive
2,CC(C)OC(=O)Nc1ccccc1,inactive
3,O=C(O)C(F)(F)C(F)(F)C(F)(F)C(F)(F)C(F)(F)C(F)(F)F,inactive
4,CCOP(=S)(OCC)Oc1nc(Cl)c(Cl)cc1Cl,inactive
5,C[C@]12CCC(=O)C[C@@H]1CC[C@@H]1[C@@H]2CC[C@]2(C)[C@@H](O)CC[C@@H]12,inactive
6,CCC(=O)C(CC(C)N(C)C)(c1ccccc1)c1ccccc1 (stereo not given),inactive
7,Oc1c(I)cc(I)cc1I,inactive
8,Clc1ccc(C2(Cn3cncn3)CC(Br)CO2)c(Cl)c1 (stereo not given),inactive
9,C=CCc1ccc(OC)cc1,inactive
10,CCCCCCCCc1ccc(O)cc1,inactive
11,Cc1ccc2ccccc2c1C,inactive
12,Nc1ccc(-c2ccc(N)c(Cl)c2)cc1Cl,inactive
13,CC(C)c1ccc(CO)cc1,inactive
14,O=C1C(Cl)=C(Cl)C(=O)c2ccccc21,inactive
15,CCN1CCC2(CC1)COc1cc3c(cc12)N(C(=O)c1ccc(-c2ccc(-c4nnc(C)o4)cc2C)cc1)CC3,inactive
16,COc1ccccc1OC,inactive
17,Cc1ccccc1N,inactive
18,C=C(C)C#N,inactive
19,COP(=O)(OC)O/C(=C\Cl)c1cc(Cl)c(Cl)cc1Cl,inactive
20,COc1cccc(C=O)c1,inactive

row,SMILES,outcome
1,CNC,inactive
2,CCN(CC)C(=O)Cl,inactive
3,CC1(C)CCC(Cc2ccc(Cl)cc2)C1(O)Cn1cncn1 (stereo not given),inactive
4,O=C(O)C(F)(F)C(F)(F)C(F)(F)C(F)(F)C(F)(F)C(F)(F)C(F)(F)C(F)(F)C(F)(F)C(F)(F)F,inactive
5,CCOP(=O)(CN(CCO)CCO)OCC,inactive
6,CC(Br)C(=O)O (stereo not given),inactive
7,CCC(C)(C)c1ccc(O)c(C(C)(C)CC)c1,inactive
8,CC(C)(c1ccc(OCC2CO2)cc1)c1ccc(OCC2CO2)cc1 (stereo not given),inactive
9,[O-][Cl+2]([O-])O,inactive
10,CC(=O)OC(c1ccccc1)C(Cl)(Cl)Cl (stereo not given),inactive
11,CCc1ccccc1C,inactive
12,CCNc1nc(NC(C)(C)C)nc(SC)n1,inactive
13,N#Cc1ccccn1,inactive
14,NNC(=S)NN,inactive
15,CCOC(=O)CP(=O)(OCC)OCC,inactive
16,C1CCC(NC2CCCCC2)CC1,inactive
17,COc1cc(OC)nc(NC(=O)NS(=O)(=O)c2ncccc2C(=O)N(C)C)n1,inactive
18,CCCCC(CC)CO[N+](=O)[O-] (stereo not given),inactive
19,CC(C)(C)c1cc(O)ccc1O,inactive
20,COP(=S)(OC)Oc1c(Cl)cc(C)cc1Cl,inactive
